Data on 40 molecules can be found in PubChem BioAssay (NCATS).

Inconclusive results are not listed. Unmarked numbers belong to inactive results. Calls of active or inactive are those of the source. Calls come from the whole dose curve; as a rule, active = well fitted cell-killing curve with a large enough effect; inconclusive = small, poorly fitted or top-dose-only effect; inactive = flat fitted curve, though single readings scatter. Non-standard residues stand in square brackets, D forms with d. Residues, ends and D or L forms follow the SMILES beside them. *: point of attachment. Nva = CCC[C@H](N)C(=O)O; Cbz = O=C(OCc1ccccc1)*
Potency is the fitted concentration of half-maximal effect.

This assay in a line: qHTS of pediatric cancer cell lines to identify multiple opportunities for drug repurposing: Confirmatory screen for SK-N-SH cells (AID 1347129).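 Note: cells exposed to compound for 48 h before viability read; nearly all actives have a fitted effect of over 60% in size.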 As to conditions: SK-N-SH neuroblastoma cell viability; series mostly up to 46.1 µM; activity change, negative = cytotoxic: at the top concentration. The text has this:
Drug repurposing or repositioning has been offered as a strategy for drug development in oncology programs. This approach has special potential for childhood cancers and other rare or orphan diseases, where the expected return on new drug development has been a disincentive to pharmaceuticals.
In this project we exploit the poly-pharmacology of drugs to discover new indications via phenotypic screening of a panel of 19 well-characterized cell lines derived from solid tumors seen in children and adolescents. The goal is to identify approved drugs with previously unrecognized anticancer properties that has the potential to reveal new mechanisms and biological processes involved in carcinogenesis or drug resistance. We employed a titration-based paradigm (quantitative high-throughput screening or qHTS), where all compounds were tested at multiple concentrations for their effect on cell viability. Concentration-response curves (CRCs) were derived directly from the primary screen, and both potency and efficacy values were used to identify compounds with robust bioactivity profiles. We screened the NIH Chemical Genomics Center (NCGC) Pharmaceutical Collection (NPC) and Mechanism Interrogation Plate (MIPE) small molecule collections of approved and investigational compounds against these cell lines; and measured metabolically active cells after 48 hours of compound treatment as a proxy for cell viability.
Assay Submitter: Nathalia J. Martinez, National Center for Advancing Translational Sciences, National Institutes of Health, Rockville, MD, USA; email: natalia.martinez@nih.gov
[1] Shen, M et al. Quantitative high-throughput phenotypic screening of pediatric cancer cell lines identifies multiple opportunities for drug repurposing. Oncotarget 2017 Dec 19;9(4):4758-4772. PMID 29435139.
The cells were obtained from University of North Carolina (UNC), Pediatric Preclinical Testing Program (PPT), and Coriell Institute (CI).
qHTS cell viability assay:
Cells were assayed in growth media at a density of 500-1,000 cells/well. Five microliters of cells were dispensed into 1,536-well, white, solid-bottom, TC-treated plates (Greiner Bio One) using a multidrop dispenser and incubated at 37 degrees C, 5% CO2, under a humidified atmosphere for 5 hours. Twenty-three nanoliters of compounds and controls (neutral control DMSO or positive control bortezomib at final concentration of 2.3 µM) were subsequently transferred by Kalypsys pintool. For primary screens, the MIPE collection was tested at 11-point dilutions (final concentrations range from 0.78 nM to 46 µM) and the NPC collection at 8-point dilutions (final concentrations range from 0.59 nM to 46 µM). Compounds tested in follow-up screens were assayed at 11-point dilutions. Cells were incubated for 48 hours, followed by addition of 3 µL of CellTiter-Glo (Promega). After a 15 min incubation at room temperature, samples were analyzed for luminescence intensity using a ViewLux High-throughput CCD imager equipped with clear filters.
For orientation: In qHTS, concentration-response curves come from the screen itself.
With `C[C@@]12C(=O)OC(=O)[C@@]1(C)C1CCC2O1`, the Potency was 5.9 µM (active).

For the molecule `NC(=O)Nc1cc(-c2ccc(CN3CCOCC3)cc2)sc1C(N)=O`, the Potency is 14.8 µM (active). In the case of `CN[C@H]1[C@@H](O)[C@@H]2O[C@@H]3O[C@H](C)CC(=O)[C@]3(O)O[C@@H]2[C@@H](NC)[C@H]1O`, the “activity change, negative = cytotoxic” value is -5.23%. As to `CN(C)c1ccc(C(=O)NCCCCCCC(=O)NO)cc1`, the Potency is 2.35 µM (active). Take `N#Cc1c(C2CCNCC2)cc(-c2c(O)cccc2OCC2CC2)nc1N`: the Potency is 23.5 µM (active).

Consider `O=C1NCCc2[nH]c(-c3ccncc3)cc21`, for which the Potency is 2.09 µM (active). Take `COC(=O)[C@@H]1[C@H]2C[C@@H]3c4[nH]c5ccccc5c4CCN3C[C@@H]2CC[C@@H]1O`: the “activity change, negative = cytotoxic” value was 8.22%.

For the molecule `COc1cccc2c1C(=O)c1c(O)c3c(c(O)c1C2=O)C[C@@](O)(C(=O)CO)C[C@H]3O[C@H]1C[C@H](N)[C@H](O)[C@H](C)O1`, the Potency is 0.59 µM (active).

`O=C(C=CC#Cc1cccc(NS(=O)(=O)c2ccccc2)c1)NO`: the Potency is 4.18 µM (active).

For `Nc1ncn([C@@H]2O[C@H](CO)[C@@H](O)[C@@H]2O)c(=O)n1`, the Potency was 16.6 µM (active). In the case of `COc1ccc2c(c1OC)C(=O)OC2[C@H]1c2c(cc3c(c2OC)OCO3)CCN1C` (stereo not given in full), the “activity change, negative = cytotoxic” value was -23.9%. Regarding `O=C(O)C[C@H](O)C[C@H](O)C=Cc1c(C2CC2)nc2ccccc2c1-c1ccc(F)cc1`, the Potency is 1.32 µM (active). `C=CC(=O)N1CCc2ccc(-n3c(=O)ccc4cnc5ccc(-c6cnn(C)c6)cc5c43)cc21`: the Potency was 5.9 µM (active).

`CCC[C@@H](C=O)NC(=O)[C@H](CC(C)C)NC(=O)[C@H](CC(C)C)NC(=O)OCc1ccccc1` (Cbz-Leu-Leu-[Nva]-aldehyde): the Potency is 1.32 µM (active). For `CNC(=O)c1ccc(Nc2cc(Nc3ccccc3S(=O)(=O)C(C)C)c3cc[nH]c3n2)nc1`, the Potency is 5.9 µM (active). The same measure, in the same setting: the figure for `COc1ccc(Nc2cc(-c3cnc(N)nc3)nc(N3CCOCC3)n2)cn1` is 5.9 µM (active); for `C[C@H](NCc1ccc2c(c1)nc(NC(=O)c1ccc(-c3cn[nH]c3)s1)n2CCc1ccccc1)C(C)(C)C` it is 0.833 µM (active).

In the case of `O=C(Nc1cc2cc[nH]c2cn1)c1ccccc1`, the Potency was 10.5 µM (active). Regarding `COC(=O)C=CC(=O)OC`, the “activity change, negative = cytotoxic” value is -0.214%. As for `CNC(=O)Nc1ccc(-c2nc(N3CC4CCC(C3)O4)c3cnn(C4CCC5(CC4)OCCO5)c3n2)cc1`, the Potency is 1.32 µM (active).

Regarding `COc1cc([C@@H]2c3cc4c(cc3[C@@H](O[C@@H]3O[C@@H]5CO[C@@H](c6cccs6)O[C@@H]5[C@H](O)[C@@H]3O)[C@H]3COC(=O)[C@H]23)OCO4)cc(OC)c1O`, the Potency is 3.32 µM (active). Same read-out and setting: the figure for `Cc1ncc(-c2ccnc(Nc3ccc(S(C)(=O)=O)cc3)n2)n1C(C)C` is 4.18 µM (active). `CC(C)C[C@H](NC(=O)CNC(=O)c1cc(Cl)ccc1Cl)B1OC(=O)CC(CC(=O)O)(C(=O)O)O1` (stereo not given in full): the “activity change, negative = cytotoxic” value is -2.2%. As to `C=C1C(=CC=C2CCC[C@]3(C)[C@@H]([C@H](C)CCCC(C)(C)O)CC[C@@H]23)C[C@@H](O)C[C@@H]1O`, the “activity change, negative = cytotoxic” value is 0.243%. As to `C#CCC(Cc1cnc2nc(N)nc(N)c2n1)c1ccc(C(=O)N[C@@H](CCC(=O)O)C(=O)O)cc1` (stereo not given in full), the “activity change, negative = cytotoxic” value was -3.54%. Consider `COc1cccc2c1C(=O)c1c(O)c3c(c(O)c1C2=O)C[C@@](O)(C(=O)CO)C[C@@H]3O[C@H]1C[C@H](N)[C@H](OC2CCCCO2)[C@H](C)O1` (stereo not given in full), for which the Potency was 4.69 µM (active). The same measure, in the same setting: for `CC(=O)ON=C1C(c2c(O)[nH]c3cc(Br)ccc23)=Nc2ccccc21` the value was 23.5 µM (active). `Cc1cc(Nc2ncc3c(n2)N(C)C(=O)N(c2cc(NC(=O)c4cccc(C(F)(F)F)c4)ccc2C)C3)n(C)n1`: the Potency was 0.332 µM (active). For the molecule `COC1=C2C[C@@H](C)C[C@H](OC)[C@@H](O)[C@@H](C)C=C(C)[C@H](OC(N)=O)[C@@H](OC)C=CC=C(C)C(=O)NC(=CC1=O)C2=O`, the Potency was 2.35 µM (active). As to `COc1ccc(C[C@@H](C)[C@@H](C)Cc2ccc(OC)c(OC)c2)cc1OC`, the “activity change, negative = cytotoxic” value is -17.3%.

For the molecule `C[C@@H](Oc1ccc2[nH]nc(C=Cc3cnn(CCO)c3)c2c1)c1c(Cl)cncc1Cl`, the “activity change, negative = cytotoxic” value was -25.2%. Take `Cc1cnc(Nc2ccc(N3CCN(C)CC3)cc2)nc1Nc1cccc(S(=O)(=O)NC(C)(C)C)c1`: the Potency was 2.35 µM (active). Consider `Cn1cc(-c2cnn3c(N)c(Br)c([C@H]4CCCNC4)nc23)cn1`, for which the Potency is 18.7 µM (active). Turning to `CC1(C)O[C@@H]2C[C@H]3[C@@H]4CCC5=CC(=O)C=C[C@]5(C)[C@@H]4[C@@H](O)C[C@]3(C)[C@]2(C(=O)CO)O1`, the “activity change, negative = cytotoxic” value was 7.28%. `Cc1nc(NC(=O)N2CCC[C@@H]2C(N)=O)sc1-c1ccnc(C(C)(C)C(F)(F)F)c1`: the Potency was 11.8 µM (active). Consider `COc1cccc2c1C(=O)c1c(O)c3c(c(O)c1C2=O)C[C@@](O)(C(C)=O)C[C@H]3O[C@H]1C[C@H](N)[C@H](O)[C@H](C)O1`, for which the Potency is 0.662 µM (active). As for `O=C(NCc1ccccc1)[C@H](Cc1ccccc1)NC(=O)[C@@H]1O[C@@H]1C(=O)NCCc1ccc(O)cc1`, the “activity change, negative = cytotoxic” value was -5.2%. Turning to `Cn1cc(CNCC2CCN(c3ncc(C(=O)NO)cn3)CC2)c2ccccc21`, the Potency was 0.469 µM (active). On the same count and under the same terms, the figure for `FC(F)c1nc2ccccc2n1-c1nc(N2CCOCC2)nc(N2CCOCC2)n1` is 2.35 µM (active); for `CCS(=O)(=O)Nc1ccc2[nH]c(O)c(C(=Nc3ccc(CN4CCCCC4)cc3)c3ccccc3)c2c1` it is 0.332 µM (active).
